The record followed here is PubChem BioAssay (NCI).

This is part of a sample that, as a whole, favours compounds with a hit. Of some 83,000 tested, about 20% had one in any assay.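 In brief: 96-well plates, 48 h treatment, single concentration, percent growth endpoint.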 A number with no mark means an inactive call. The source made the active and inactive calls. The calls were made as follows: active = growth percent below 10; inactive = the rest.

Assay in all cases: NCI-60 one-dose screen, 48 h (100 = growth as untreated, 0 = no growth, -100 = all killed)
In one assay the test system is DU-145 prostate. The settings on record: 10 µM unless noted.
The next assay concerns K-562 leukemia. To be noted: 10 µM unless noted.
The subject of the next assay is MALME-3M melanoma. The settings on record: 10 µM unless noted.
Another assay relates to MDA-MB-231 breast. To be noted: 10 µM unless noted.
In another assay the test system is RXF 393 renal. The settings on record: 10 µM unless noted.
The next assay deals with SF-268 CNS. The settings on record: 10 µM unless noted.
A further assay deals with SF-295 CNS. The settings on record: 10 µM unless noted.
Another assay relates to SF-539 CNS. The settings on record: 10 µM unless noted.
The subject of another assay is UACC-257 melanoma. The settings on record: 10 µM unless noted.
A further assay has as its system M14 melanoma. To be noted: 10 µM unless noted.
The subject of a further assay is HCT-15 colon. To be noted: 10 µM unless noted.
Another assay relates to HT29 colon. The settings on record: 10 µM unless noted.
The test system of another assay is SNB-75 CNS. To be noted: 10 µM unless noted.
For a further assay, the system named is SNB-19 CNS. The settings on record: 10 µM unless noted.
Another assay deals with U251 CNS. To be noted: 10 µM unless noted.
A further assay concerns PC-3 prostate. To be noted: 10 µM unless noted.
For the next assay, the system named is SK-MEL-5 melanoma. To be noted: 10 µM unless noted.
For another assay, the system named is UACC-62 melanoma. To be noted: 10 µM unless noted.
The next assay concerns LOX IMVI melanoma. The settings on record: 10 µM.
For the next assay, the system named is SK-MEL-28 melanoma. To be noted: 10 µM unless noted.

In the case of `Cn1cc(-c2cc3nc(-c4c[nH]c5ccc(Br)cc45)cc(N)n3n2)c2ccccc21`, the growth was -85.7% (active) in the assay with DU-145 prostate; 0.783% (active) in the assay with K-562 leukemia; -73.4% (active) with MALME-3M melanoma; -63.2% (active) in the assay with MDA-MB-231 breast; -89.4% (active) in the assay on RXF 393 renal; -32.7% (active) with SF-268 CNS. Moreover, the growth in the assay on SF-295 CNS was -81.8% (active); with SF-539 CNS, -89.7% (active); in the assay with UACC-257 melanoma, -84.6% (active); in the assay on M14 melanoma it was -85.5% (active); in the assay on HCT-15 colon it was -85.2% (active); in the assay with HT29 colon it was -83.1% (active). In addition, the growth was -64.5% (active) in the assay with SNB-75 CNS; -68.1% (active) in the assay with SNB-19 CNS; -89.9% (active) in the assay on U251 CNS; -77.3% (active) in the assay on PC-3 prostate; -77.8% (active) in the assay with SK-MEL-5 melanoma; -70.3% (active) in the assay on UACC-62 melanoma. Further, the growth is -85.1% (active) in the assay with LOX IMVI melanoma and -96.6% (active) with SK-MEL-28 melanoma.

As to `Cc1cccc(-c2nc(Nc3cccc(S(N)(=O)=O)c3)c3ccccc3n2)c1`, the growth in the assay with DU-145 prostate was 57.3%; in the assay with K-562 leukemia, 10.2%; in the assay on MALME-3M melanoma, 75%; with MDA-MB-231 breast, -13.6% (active); in the assay with RXF 393 renal it was 29.2%; in the assay with SF-268 CNS, 46.2%. In addition, the growth in the assay with SF-295 CNS is 20.2%; in the assay with SF-539 CNS, -9.93% (active); in the assay with UACC-257 melanoma, 87%; with M14 melanoma, 54%; in the assay on HCT-15 colon, 9.69% (active); in the assay on HT29 colon it was 38.4%. For the same molecule, the growth in the assay on SNB-75 CNS is 80.3%; in the assay on SNB-19 CNS, 51.4%; in the assay on U251 CNS, 36.3%; with PC-3 prostate, 39.8%; in the assay with SK-MEL-5 melanoma, 56.5%; in the assay on UACC-62 melanoma, 49.9%. The growth with LOX IMVI melanoma was 7.14% (active); in the assay on SK-MEL-28 melanoma it was 57.7%.

As for `Nc1nnc(-c2c[nH]c3ccc(Br)cc23)c(-c2c[nH]c3ncc(Br)cc23)n1`, the growth in the assay with DU-145 prostate was 55.7%; in the assay on K-562 leukemia, 18.8%; in the assay with MALME-3M melanoma it was 39.2%; in the assay with MDA-MB-231 breast it was 45.8%; with RXF 393 renal, 2.79% (active); in the assay on SF-268 CNS it was 47.7%. Further, the growth in the assay with SF-295 CNS was 41.2%; with SF-539 CNS it was 41.5%; with UACC-257 melanoma, 59.5%; with M14 melanoma, 38.6%; in the assay with HCT-15 colon, 26.9%; in the assay with HT29 colon, 43.6%. Besides, the growth in the assay on SNB-75 CNS was 50.2%; with SNB-19 CNS, 47%; in the assay with U251 CNS, 41.8%; with PC-3 prostate, 29.1%; with SK-MEL-5 melanoma it was 44.2%; in the assay with UACC-62 melanoma it was 25.3%. In addition, the values for the growth with LOX IMVI melanoma and with SK-MEL-28 melanoma were 31.8% and 37.5%, respectively.

Regarding `CC1(C)CC[C@]2(C(=O)O)CC[C@]3(C)C(=CCC4[C@@]5(C)C[C@@H](O)[C@@H]6OC(c7ccccc7Br)OC[C@@]6(C)C5CC[C@]43C)C2C1` (stereo not given in full), the growth was 20% in the assay with DU-145 prostate; 11.6% in the assay on K-562 leukemia; 44% with MALME-3M melanoma; 32.4% in the assay with MDA-MB-231 breast; 22.7% in the assay with RXF 393 renal; 24.2% in the assay with SF-268 CNS. The growth with SF-295 CNS is 10.6%; in the assay with SF-539 CNS, 26.8%; in the assay with UACC-257 melanoma, 18.2%; in the assay with M14 melanoma, 31.8%; in the assay on HCT-15 colon, 8.96% (active); in the assay with HT29 colon, 13.1%. Also, the growth was 48.1% with SNB-75 CNS; 27.7% in the assay with SNB-19 CNS; 13.2% in the assay with U251 CNS; 13.1% in the assay on PC-3 prostate; 7% (active) in the assay on SK-MEL-5 melanoma; 28.5% with UACC-62 melanoma. Besides, the growth in the assay with LOX IMVI melanoma is 13.5%; in the assay with SK-MEL-28 melanoma, 39.5%.

Turning to `CCN(CC)c1ccc(/C=N/Nc2nc(-c3ccc(Br)cc3)cs2)c(O)c1`, the growth in the assay with DU-145 prostate is 91.7%; in the assay on K-562 leukemia, 4.62% (active); in the assay with MALME-3M melanoma, 53.4%; in the assay with MDA-MB-231 breast, 95.9%; in the assay on RXF 393 renal, 64.9%; in the assay on SF-268 CNS it was 99.7%. Besides, the growth in the assay with SF-295 CNS is 91.5%; with SF-539 CNS, 52.3%; in the assay with UACC-257 melanoma it was 91.7%; in the assay on M14 melanoma, 54.5%; with HCT-15 colon, 11.5%; in the assay on HT29 colon, 56.3%. Besides, the growth with SNB-75 CNS was 77.4%; with SNB-19 CNS, 107%; with U251 CNS it was 81.7%; in the assay on PC-3 prostate, 85.2%; with SK-MEL-5 melanoma it was 77.2%; in the assay with UACC-62 melanoma, 77.4%. In addition, the growth is -57.5% (active) with LOX IMVI melanoma and 86.2% in the assay with SK-MEL-28 melanoma.

As for `COc1c(F)ccc(C(=O)Nc2ccc3nc(NC(=O)C4CCCN(S(=O)(=O)c5ccc(Br)s5)C4)sc3c2)c1F` (stereo not given), the growth in the assay with DU-145 prostate is 88%; in the assay with K-562 leukemia it was 68.9%; with MALME-3M melanoma, 88.9%; in the assay with MDA-MB-231 breast it was 81.6%; in the assay on RXF 393 renal, 36.1%; with SF-268 CNS it was 64.1%. In addition, the growth with SF-295 CNS was 69.3%; in the assay with SF-539 CNS it was 78%; with UACC-257 melanoma, 88.7%; in the assay on M14 melanoma it was 89.7%; with HCT-15 colon, 63%; in the assay on HT29 colon it was 75.5%. The growth with SNB-75 CNS is 66.5%; in the assay on SNB-19 CNS, 90.1%; in the assay with U251 CNS, 68%; with PC-3 prostate, 56.1%; with SK-MEL-5 melanoma it was 81.5%; in the assay on UACC-62 melanoma, 75.6%. The growth with LOX IMVI melanoma was 79.3%; in the assay with SK-MEL-28 melanoma it was 94.6%.

Consider `COc1ccc2c(c1)c(-c1cc(N)n3nc(-c4cn(C)c5ccccc45)cc3n1)cn2C`, for which the growth in the assay on DU-145 prostate is -58% (active); in the assay with K-562 leukemia, 2.2% (active); with MALME-3M melanoma, -76.5% (active); in the assay on MDA-MB-231 breast, -53.8% (active); in the assay with RXF 393 renal, -82.2% (active); in the assay with SF-268 CNS, -56.5% (active). Also, the growth was -73.3% (active) with SF-295 CNS; -87.6% (active) in the assay with SF-539 CNS; -67.8% (active) in the assay on UACC-257 melanoma; -83% (active) in the assay with M14 melanoma; -80.1% (active) in the assay with HCT-15 colon; -64.6% (active) with HT29 colon. Further, the growth was -66.3% (active) in the assay with SNB-75 CNS; 4.07% (active) in the assay on SNB-19 CNS; -80% (active) in the assay on U251 CNS; -20.5% (active) in the assay on PC-3 prostate; -58.3% (active) in the assay on SK-MEL-5 melanoma; -58.4% (active) in the assay with UACC-62 melanoma. Besides, the growth with LOX IMVI melanoma was -87.1% (active); with SK-MEL-28 melanoma, -92.2% (active).

For `COc1ccc(NC(=O)[C@@H](N)Cc2ccccc2)cc1C(=O)Nc1cccc(C2CC(=O)c3c(cc(OC)c(OC)c3OC)O2)c1` (stereo not given in full), the growth in the assay with DU-145 prostate is 58.1%; with K-562 leukemia, 17.5%; in the assay with MALME-3M melanoma, 66%; in the assay on MDA-MB-231 breast it was 63%; in the assay with RXF 393 renal, 73.7%; with SF-268 CNS, 60.5%. Further, the growth in the assay with SF-295 CNS was 127%; with SF-539 CNS it was 82.4%; in the assay on UACC-257 melanoma, 95.5%; with M14 melanoma it was 65%; with HCT-15 colon it was 37.7%; in the assay on HT29 colon, 73.4%. The growth was 108% in the assay with SNB-75 CNS; 79% in the assay with SNB-19 CNS; 60.2% in the assay with U251 CNS; 38.8% in the assay on PC-3 prostate; 46.5% in the assay on SK-MEL-5 melanoma; 49.7% in the assay on UACC-62 melanoma. Moreover, the growth with LOX IMVI melanoma was 25.1%; in the assay with SK-MEL-28 melanoma, 73.2%.
